Among the data in PubChem BioAssay AID939 (National Center for Advancing Translational Sciences (NCATS), 2007) are max response values, retold here.

Inconclusive results are not listed.

The nature of this experiment: Confirmation Concentration-Response Assay for Agonists of the Thyroid Stimulating Hormone Receptor. The settings on record: HEK293 TSHR-CNG cells, membrane potential dye, cAMP; measured here: parental HEK293 counter-screen max. Put shortly: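 Read-out: membrane potential dye fluorescence (emission 590 nm) after 30 min compound exposure, reflecting cAMP-gated CNG opening in TSHR/CNG HEK 293 cells. Dye with 100 uM RO 20-1724 pre-equilibrated 60 min at room temperature. CNG-only parental cells control.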
(Counterscreens check selectivity or assay interference.)
For the compound `COC(=O)c1cc(NC2c3ccccc3C(=O)N2c2cccnc2)cc(C(=O)OC)c1` (stereo not given), the max response turned out to be 17.7%.

In the case of `Cc1ccccc1NC(=O)N1C2CCCC1CC(NC(=O)C1CC1)C2` (stereo not given), the max response stood at 20.1%. For `CSc1nc(NC(C)(C)C)nc(Oc2ccc(=O)[nH]n2)n1` the value was -2.82%; for `Cc1onc(-c2ccccc2Cl)c1C(=O)Nc1ccc(-n2nncc2-c2ccco2)cc1`, -3.47%. In the case of `CC(C)CC(=O)Nc1cccc(-c2cn3ccsc3n2)c1`, the max response is -8.65%. `COc1cc(NC(=O)c2cc(-n3cnnc3)ccc2Cl)cc(OC)c1`: the max response is -1.27%.

Regarding `CCn1c(=O)c(C(=O)CN2CCCc3ccccc32)c(N)n(Cc2ccccc2)c1=O`, the max response was -16.6%. Consider `CN1C(=O)C2C=CC1C1C(=O)N(c3ccccc3)C(=O)C21` (stereo not given), for which the max response amounted to 2.29%.

`CC(=O)N1CCCc2cc(S(=O)(=O)N(CC(C)C)CC(C)C)ccc21`: the max response came to 14.4%. For `COc1cc(/C=N/n2c(SC)nnc(C(C)(C)C)c2=O)ccc1O` the value was -7.99%.

`O=C(CN(Cc1ccccc1Cl)C(=O)Cn1nnc(-c2cccs2)n1)NCC1CCCO1` (stereo not given): the max response came out at 8.66%. Turning to `O=C(C1COc2ccccc2O1)N1CCCC1` (stereo not given), the max response was -1.94%. The result for `Cc1nc2ccc(Br)cn2c(=O)c1Cl` reads -3.12%; that for `Oc1ccccc1-c1cc(C(F)(F)C(F)F)nc(-c2ccccc2)n1`, 3.44%; that for `O=C1c2ccccc2C(=O)N1Cc1nc(-c2ccccc2)no1`, 21.1%. `CN1C(=O)N(C)C2(c3ccccc3)Nn3c(s/c(=C/c4ccco4)c3=O)=NC12c1ccccc1` (stereo not given): the max response is -0.854%. Consider `COc1ccc(-c2cc(C(F)(F)F)nc(SCCC(=O)N3CCOCC3)n2)cc1`, for which the max response came out at 13%. On to `COC(=O)C1=C(C)OC(N)=C(C#N)C1C1CCCCC1` (stereo not given), for which the max response came out at 16.5%. Turning to `Cc1nn(-c2ccccc2)c(N2CCCC2)c1/C=N/n1cnc2scc(-c3ccccc3)c2c1=O`, the max response was 16.6%. The result for `COc1cccc(C(c2nnnn2Cc2ccccc2)N2CCN(C(=O)c3ccco3)CC2)c1OC` (stereo not given) reads -3.51%; that for `CCOC(=O)N1CCC(NC(=O)c2ccc(CNS(=O)(=O)c3ccc(F)cc3)cc2)CC1`, 8.37%; that for `COc1ccc(-c2ccc(-c3noc(C)n3)c(OC)n2)cc1`, 8.55%. The result for `CCSCCOC(=O)C1=C(C)N(C)C(=O)NC1c1cc(OC)ccc1OC` (stereo not given) reads 7.65%; that for `CN(Cc1ccco1)C(=O)Cn1c(=O)oc2cc(S(=O)(=O)NCc3ccccc3)ccc21`, -3.7%; that for `CCS(=O)(=O)N1CCN(C(C)CCc2ccccc2)CC1` (stereo not given), -2.55%. Consider `C=CCn1c(COc2ccccc2F)nnc1SCC(=O)N1CC(=O)Nc2ccccc21`, for which the max response is -6.56%. For `NC(=O)c1nsc(C(=O)N(CC(=O)NCc2ccc3c(c2)OCO3)C2CCCCC2)c1N`, the max response came to 8.82%. On to `CCc1ccccc1NC1=NCC(=O)N1Cc1ccc(OC)cc1`, for which the max response was -6.12%. As to `Cc1ccc2nc(SCC(=O)O)nc(C)c2c1`, the max response is 13%. Consider `CC(=O)Nc1ccc(S(=O)(=O)N(C)c2ccccc2)cc1`, for which the max response was 4.53%.
